The text below walks through data of PubChem BioAssay.

Assay [1] has as its target Cell division control protein 42 homolog (Homo sapiens) (UniProt P60953). As to the kind of experiment: activated mutant Cdc42 GTP-binding inhibitors, dose response, biochemical, multiplex bead flow cytometry, Bodipy-FL-GTP (AID 1333). For orientation: In flow cytometry, cells or beads pass a laser one at a time.
For assay [2] the target is unchanged. Put plainly: wildtype Cdc42 GTP-binding inhibitors, dose response, biochemical, multiplex bead flow cytometry, Bodipy-FL-GTP (AID 1334;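 active = fitted half-maximal concentration within the tested range, moderate curve steepness, significant signal drop, and little compound fluorescence or bead-linkage interference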). To be noted: bead-based flow cytometry, Bodipy-FL-GTP binding to GST-Cdc42; at 100 µM (top of the series) unless noted.
For assay [3], the target named is GTPase HRas (Homo sapiens) (UniProt P01112). Put plainly: inhibitors of GTP binding to wildtype Ras, dose response, biochemical, multiplex bead flow cytometry (AID 1335;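 active = fitted half-maximal concentration within 10 nM to 100 µM, steepness 0.5 to 2, significant signal drop, low assay interference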). To be noted: bead-based flow cytometry, Bodipy-GTP binding to GST-Ras; at 100 µM (top of the series) unless noted.
The subject of assay [4] is Ras-related protein Rab-7a (dog), GTP binding. Put plainly: Rab7 GTP binding inhibitors, potency, dose response, biochemical, wildtype, multiplex bead flow cytometry (AID 1336; call rule not given here).
The target of assay [5] is Ras-related C3 botulinum toxin substrate 1 (Homo sapiens) (UniProt P63000). As to the kind of experiment: wildtype Rac1 GTP binding inhibitors, dose response, biochemical, multiplex bead flow cytometry (AID 1340;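 active = dose curve with midpoint inside tested range, moderate steepness, plateau gap beyond fit error, low compound glow and bead-link interference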). The following applies: GST-Rac1 beads, Bodipy-FL-GTP binding; at 100 µM (top of the series) unless noted.
The target in assay [6] is GTPase HRas (Homo sapiens) (UniProt P01112). Put plainly: activated Ras mutant GTP binding inhibitors, dose response, biochemical, multiplex bead flow cytometry (AID 1341;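 active = dose-response curve with midpoint inside the tested range, moderate steepness, significant amplitude and little compound fluorescence or bead-attachment interference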;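 note: GST-tagged constitutively activated Ras mutant immobilized on beads and multiplexed with other GTPases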).
Assay [7] in a line: RPL19A-GFP modulators, yeast TOR pathway, confirmation, cell-based, S. cerevisiae, flow cytometry, cherry picks, mother/daughter gates (AID 2270;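 active = GFP response below 50% of the DMSO control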). The following applies: S. cerevisiae RPL19A-GFP strain, 3 h, at 10 µM, stronger effect = lower value, 100 = same GFP as DMSO wells.
Assay [8] can be described thus: LAP4-GFP expression modulators in yeast, confirmation, cell-based, cherry picks, flow cytometry, mother/daughter gates (AID 2271;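 active = GFP response above 150% of the DMSO control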;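 note: ratio of sample to DMSO plate mean so 100% equals DMSO level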). The following applies: S. cerevisiae LAP4-GFP strain, 3 h, at 10 µM, stronger effect = higher value, 100 means same as DMSO control.
A short description of assay [9]: modulators of MEP2-GFP levels in yeast, confirmation, S. cerevisiae, flow cytometry GFP, cherry picks (AID 2272;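 active = GFP response above 150% of the DMSO control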;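 note: ratio of well signal to plate DMSO mean so 100% equals DMSO level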). The following applies: S. cerevisiae MEP2-GFP strain, 3 h, at 10 µM, stronger effect = higher value.
A short description of assay [10]: AGP1-GFP expression modulators, hit retest, confirmation, cell-based, flow cytometry, S. cerevisiae, cherry picks (AID 2273;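 active = GFP response above 150% of the DMSO level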;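 note: median GFP channel fluorescence over the whole cell population gate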). The following applies: S. cerevisiae AGP1-GFP strain, 3 h, at 10 µM.
Assay [11] is described as follows: modulators of CIT2-GFP expression in yeast, confirmation, S. cerevisiae, GFP fusion, cherry picks, mother/daughter gates (AID 2274;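 active = GFP response above 150% of the DMSO level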). The following applies: S. cerevisiae CIT2-GFP strain, flow cytometry, 3 h, at 10 µM, stronger effect = higher value.
The nature of assay [12]: compound autofluorescence in yeast s288c, dose response, artefact control for yeast TOR pathway GFP screen, s288c strain (AID 2757;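 active = fluorescence span over the dose series, or activity score, above about 33, limit read from the data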;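 note: thousands of bead-calibrated equivalent soluble fluorophore molecules from median cell fluorescence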). The following applies: S. cerevisiae s288c, 520 nm autofluorescence, flow cytometry, 3 h; at 33 µM; stronger effect = higher value; zero means same as solvent-only cells.
The mark [13] stands for this setting: measured here: daughter cell gate.
Setting [14] is: measured here: mother cell gate.
[15] abbreviates: measured here: daughter cell gate response.
The mark [16] stands for this setting: measured here: mother cell gate response.

The structures appear in SMILES notation. For some of these results: Potency and affinity values are given separately. Some of the results follow. Active and inactive are the calls of the source.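 Rule for the calls, unless noted: active = fitted half-maximal concentration within the tested dose range, moderate curve steepness, a statistically real signal drop, and little compound fluorescence or tag-binding interference; inactive = the rest.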

Sequence of Cell division control protein 42 homolog (Homo sapiens) (P60953 whole entry, looked up): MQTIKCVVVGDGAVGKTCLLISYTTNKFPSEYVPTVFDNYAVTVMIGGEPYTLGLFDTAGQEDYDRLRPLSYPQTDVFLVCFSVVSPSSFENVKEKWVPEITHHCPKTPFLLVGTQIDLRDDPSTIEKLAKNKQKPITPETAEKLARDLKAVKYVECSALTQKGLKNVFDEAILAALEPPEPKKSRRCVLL
Sequence of GTPase HRas (Homo sapiens) (P01112 whole entry, looked up): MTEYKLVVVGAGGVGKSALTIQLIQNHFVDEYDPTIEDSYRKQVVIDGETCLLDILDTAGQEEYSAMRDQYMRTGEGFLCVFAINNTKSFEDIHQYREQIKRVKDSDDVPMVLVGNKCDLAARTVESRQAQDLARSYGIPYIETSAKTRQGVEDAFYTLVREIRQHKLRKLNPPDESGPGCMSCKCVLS

In the case of `Oc1ccc2ccccc2c1/C=N/Nc1nnc(-c2ncc[nH]2)c2ccccc12`, the molecule was classed as inactive in [1], in [4] and in [6]. In [2], this molecule showed a fluorescence, percent of control (lower = inhibition) of 44%. Further, the GTP binding, percent of control in assay [3] was 59.7%. Also, in [5], the GTP binding signal, raw median fluorescence (lower = inhibition) (MCF (arbitrary fluorescence units)) is 138. Further, the GFP response vs DMSO in assay [7] is 108% (inactive); in assay [7] (setting [13]), 91.9%; in [7] (setting [14]) it was 108%; in [9], 137% (inactive). Moreover, the results for the GFP response relative to DMSO in assay [8], in [8] (setting [15]) and in assay [8] (setting [16]) were 123% (inactive), 119% and 128%, respectively. Moreover, the GFP response, % of DMSO was 95.9% (inactive) in assay [10], 162% (active) in [11], 114% in assay [11] (setting [13]) and 205% in assay [11] (setting [14]).

As to `COc1cc(/C=N/Nc2nnc3c(n2)[nH]c2ccccc23)ccc1O`, the molecule was called inactive in assay [1], in [4] and in assay [6]. For the same molecule, the fluorescence, percent of control (lower = inhibition) in assay [2] was 33.9%. Besides, the GTP binding, percent of control in assay [3] came to 79.1%.

On to `O=C(/C=C/c1ccc(Cl)c([N+](=O)[O-])c1)c1cccnc1`, for which the molecule was classed as inactive in assay [1], in assay [4] and in assay [6]. For the same molecule, the fluorescence, percent of control (lower = inhibition) in assay [2] is 30.5%. This molecule also returned a GTP binding, percent of control in [3] of 73.5%. The same molecule displayed a GTP binding signal, raw median fluorescence (lower = inhibition) (MCF (arbitrary fluorescence units)) in [5] of 206. Also, the GFP response vs DMSO in assay [7] was 91.5% (inactive); in assay [7] (setting [13]), 89.7%; in assay [7] (setting [14]) it was 84.1%; in [9], 105% (inactive). The GFP response relative to DMSO in [8] was 207% (active); in assay [8] (setting [15]), 192%; in assay [8] (setting [16]) it was 215%. Further, the GFP response, % of DMSO in assay [10] is 107% (inactive); in assay [11] it was 86% (inactive); in [11] (setting [13]), 102%; in [11] (setting [14]), 72.8%. The fluorescence change (kMESF span) in assay [12] is 1.02 (inactive).

Take `O=C1C2CC=CCC2C(=O)N1c1ncn[nH]1` (stereo not given): the call in [1], in [4] and in assay [6] was inactive. This molecule yielded a fluorescence, percent of control (lower = inhibition) in [2] of 97.2%. Also, the GTP binding, percent of control in assay [3] worked out at 161%. The same molecule returned a GTP binding signal, raw median fluorescence (lower = inhibition) (MCF (arbitrary fluorescence units)) in [5] of 189.

With `Cc1ccc(-n2c(-c3cnccn3)n[nH]c2=S)c(Br)c1`, the fluorescence, percent of control (lower = inhibition) in assay [2] was 23.2%. The GTP binding, percent of control in [3] came to 60.1%. The molecule was classed as inactive in assay [4] and in assay [6]. In addition, in [5], the GTP binding signal, raw median fluorescence (lower = inhibition) (MCF (arbitrary fluorescence units)) was 190.

For the molecule `Cc1cc(C(=O)O)sc1CNCc1ccccc1Cl`, the call in assay [1] was inactive. This molecule had a fluorescence, percent of control (lower = inhibition) in [2] of 60.4%. The GTP binding signal, raw median fluorescence (lower = inhibition) (MCF (arbitrary fluorescence units)) in [5] amounted to 33.9.

Regarding `CCN1C(c2ccccc2)=C(c2ccccc2)S/C1=C/C=C1\SC(=S)N(C)C1=O`, the molecule was called inactive in [1], in assay [4] and in assay [6]. The fluorescence, percent of control (lower = inhibition) in assay [2] came to 41.8%. Moreover, the GTP binding signal, raw median fluorescence (lower = inhibition) (MCF (arbitrary fluorescence units)) in assay [5] turned out to be 167.

Regarding `COc1ccc(C(=O)/C=C/Nc2ccc(S(=O)(=O)Nc3nc(C)cc(C)n3)cc2)cc1OC`, the molecule was called inactive in [1], in [4] and in assay [6]. Besides, the fluorescence, percent of control (lower = inhibition) in assay [2] worked out at 39.1%. In assay [3], this molecule registered a GTP binding, percent of control of 80%.

`O=C(NNC(=S)NCc1ccc(Cl)cc1)c1ccc(Br)o1`: the call in assay [1], in assay [4] and in assay [6] was inactive. Further, the fluorescence, percent of control (lower = inhibition) in [2] amounted to 28.8%. In assay [3], this molecule gave a GTP binding, percent of control of 74.4%.

As for `CCCS(=O)(=O)c1nnnn1-c1cccc(OC)c1`, the call in assay [1], in assay [4] and in assay [6] was inactive. Further, in assay [3], the GTP binding, percent of control is 71.2%. The molecule further returned a GTP binding signal, raw median fluorescence (lower = inhibition) (MCF (arbitrary fluorescence units)) in assay [5] of 230. For the same molecule, the GFP response vs DMSO in [7] is 87.7% (inactive); in assay [7] (setting [13]), 84.6%; in assay [7] (setting [14]) it was 83.9%; in assay [9], 119% (inactive). In addition, the figures for the GFP response relative to DMSO in assay [8], in assay [8] (setting [15]) and in assay [8] (setting [16]) were 176% (active), 154% and 178%, respectively. For the same molecule, the GFP response, % of DMSO was 106% (inactive) in assay [10], 74.8% (inactive) in assay [11], 74.6% in [11] (setting [13]) and 65.8% in [11] (setting [14]).
